This is an account of results in ChEMBL document CHEMBL4513216, “Probing the Open Global Health Chemical Diversity Library for Multistage-Active Starting Points for Next-Generation Antimalarials” (ACS Infect Dis, 2020).

In all, about 69,000 compounds went through this assay and about 8,600 (12%) showed an effect of 50% or more. The sample as a whole holds a higher share of strong results than the screen did.

The assay deals with Plasmodium berghei. Briefly: Screen against P. berghei liver stage (PbLuc), transformed with Luciferase, at 10uM. It is filed as functional, HepG2. The settings on record: tested at 10 uM.
On to `COCCOc1cccc(CNCc2ccc(-n3cncn3)nc2)c1`, for which the INHIBITION is given as -9.8%.
Regarding `CN(C)[C@@H]1CCN(C(=O)NC2CCCC2)[C@H]1Cc1cnn(C)c1`, the INHIBITION was determined as 21%.
Consider `CCN1CC(CN(C)Cc2nc(-c3ccc(F)cc3F)oc2C)CC1=O` (configuration not stated), for which the INHIBITION came to 26.5%.
For `Cc1cc(N(C)C)nc(C2CCCN2)n1` (configuration not stated) the value was 15.5%.
To `CN(C)C(=O)C1(c2cnccn2)CCCN1C(=O)Cc1ccsc1` (configuration not stated) belongs 41%; to `Cc1noc(-c2cccnc2N(C)Cc2ccc([S+](C)[O-])cc2)n1` (configuration not stated), 79.9%.
Regarding `c1cnc(C2CCCN2c2cnccn2)cn1` (configuration not stated), the INHIBITION is recorded as 42.4%.
To `CCc1nc2c(N3CCCC(c4nccn4CCOC)C3)ncnc2o1` (configuration not stated) belongs 29.1%; to `O=C1CC2(CCN(CCCF)CC2)CN1Cc1cc(F)cc(F)c1`, 75.7%; to `Cc1ccc(CN2CC[C@H]3[C@@H]2CCC(=O)N3CCN2CCCC2)s1`, 32.4%.
On to `Cn1cc2c(n1)C(CNCC1CCOCC1)OCC2` (configuration not stated), for which the INHIBITION is given as -4.02%.
As to `Cc1ccccc1-n1cc(C2=CCN(CCn3cc[nH]c3=O)CC2)cn1`, the INHIBITION turned out to be 69.4%.
As for `CCn1cc(CN2CCC(O)(Cn3ccc4ncccc43)CC2)cn1`, the INHIBITION was 38.8%.
As for `COc1ccc(CN(C)[C@@H]2CN(C(=O)c3cccn3C)C[C@H]2O)cc1`, the INHIBITION came out at 32.8%.
For `CCc1nc2ccccc2c(=O)n1CC1(O)CCNCC1`, the INHIBITION is listed as 28%.
Take `Cc1cc(CNCC2(O)CCOCC2)ccc1Br`: the INHIBITION worked out at 54.4%.
`CC(C)c1noc(CCC(=O)NCC2CC2)n1`: the INHIBITION is reported as 38.5%.
`Cc1ccccc1[C@@H]1CN(Cc2ccc(C(F)(F)F)nc2)C[C@H]1C(=O)O`: the INHIBITION was determined as 59.7%.
Take `COc1ccccc1NC(=O)C1(c2ccccc2)CCOCC1`: the INHIBITION is given as 6.26%.
For `CC(C)(C)CCN1CCC(c2nnc(Cn3cccn3)n2C2CC2)CC1` the value was 32.2%.
To `c1cc(CN2CCC3(CC2)COC(COCC2CC2)C3)cs1` (configuration not stated) belongs 19.8%; to `CCNc1cc2c(nn1)CCN(C(=O)Cc1c(C)nn(C)c1C)C2`, 15.5%; to `FC(F)(F)Oc1cccc(CNCc2ccc(-n3cncn3)nc2)c1`, 20.9%.
For the compound `COc1cc(NCC(c2ccccn2)N2CCOCC2)ncn1` (configuration not stated), the INHIBITION is 6.26%.
`Cn1cc(C(=O)N[C@@H]2CN(Cc3ccoc3)[C@@H]3CCCO[C@@H]32)cn1`: the INHIBITION was 35.8%.
With `COc1ccc2c(c1)OCC(Cc1cc(N3CCCC3)cnn1)C2` (configuration not stated), the INHIBITION was -43.7%.
Take `COc1ccc(C)cc1C(=O)NC1(C#N)CCOCC1`: the INHIBITION turned out to be 42.1%.
To `CC(C)(C)c1nnc(CN2CCN(C(=O)N3CCCCC3)CC2)o1` belongs 29.5%; to `Cc1cc(C)c(CNC(=O)NCc2ccc(F)cc2)c(=O)[nH]1`, 27.6%; to `Cc1nc(CN2CCc3ncnc(-c4ccc(F)cc4)c3CC2)cs1`, 15.4%.
With `CCOCCN(CCOCC)c1nc(C)nc2sccc12`, the INHIBITION is listed as 69.7%.
To `CC(=O)N1CCN(CC(C)(O)c2cccc(C(F)(F)F)c2)CC1` (configuration not stated) belongs 33.3%.
To `COCc1cc(CN(C)C(=O)c2c[nH]nc2-c2cccc(F)c2)n[nH]1` belongs -11.2%; to `CN(C)CCOCc1nnc2n1CCN(Cc1ccc(F)cc1)CC2`, 69.8%; to `COc1ccc(NC(=O)CCSc2ccc3nncn3n2)c(OC)c1`, 28.1%.
As to `COc1ccc(OC)c(C(O)CN2CCN(c3cccc(C)c3)CC2)c1` (configuration not stated), the INHIBITION came out at 34.5%.
Turning to `CC(C)NC(=O)N1CCN(c2ccc(Cl)nn2)C(=O)C1`, the INHIBITION amounted to 37.5%.
To `CC(C(=O)N1CCCCC1)n1nc(-c2cccs2)cc(N)c1=O` (configuration not stated) belongs 23%; to `Cn1cc(-c2nnn3c2COC(CNCc2ccncc2)C3)cn1` (configuration not stated), 39.3%; to `CN(CC(=O)N1CCCC1c1noc(C2CC2)n1)Cc1ccccc1` (configuration not stated), 23.7%.
Take `CN(C)c1cc(CNC(=O)NCC2(C)CCCS2)ccn1` (configuration not stated): the INHIBITION came to -15.5%.
On to `O=C(Cc1ccccc1F)NCC1CCN(CCc2ccccc2)C1` (configuration not stated), for which the INHIBITION was 26.7%.
For the compound `O=C1CCC2(CCC(NCc3cccnc3)CC2)N1Cc1ccccc1` (configuration not stated), the INHIBITION was 48.2%.
Turning to `Cc1cncc(C(=O)N2CCc3ncc(Cn4cccn4)n3CC2)c1`, the INHIBITION is given as 10.5%.
On to `Cc1nn(C)c(C)c1NC(=O)c1cccc(CN2C[C@H]3CC[C@@H](C2)N3)c1`, for which the INHIBITION worked out at 16%.
As to `CN(C)c1ccc2c(c1)CN(C(=O)c1cnccn1)C2c1cnco1` (configuration not stated), the INHIBITION was determined as 31.9%.
For the compound `CC1=N[C@@]2(CC[C@@H]3CN(C(=O)Nc4ccc(F)cc4)C[C@@H]32)C(=O)N1C`, the INHIBITION was determined as 0.542%.
Take `c1cncc(OCc2nnn3c2CN(Cc2ccsc2)CCC3)c1`: the INHIBITION stood at 16.6%.
Turning to `CCCNS(=O)(=O)c1ccc2[nH]c(=O)cc(C)c2c1`, the INHIBITION is 14.3%.
Consider `O=C(NCc1cccnc1)[C@H]1CC[C@@H]2[C@@H](CCN2c2ncccn2)O1`, for which the INHIBITION stood at 74.2%.
With `Cc1cnn(CC2CCCN2CC(=O)NCc2ccccn2)c1` (configuration not stated), the INHIBITION was determined as -28.9%.
As to `CC(C)(C)CCCC(=O)Nc1ccnn1C1CCS(=O)(=O)C1` (configuration not stated), the INHIBITION is recorded as 46.6%.
In the case of `CSCc1ccc(C(=O)NCCCNc2ccc(C(F)(F)F)cn2)cc1`, the INHIBITION is listed as 60.95%.
For the compound `CCCc1nn(Cc2ccc(Br)s2)c(=O)o1`, the INHIBITION is listed as 40.5%.
For `Cc1nc(C)n(CC2CCCN2CC(=O)NCCC2=CCCCC2)n1` (configuration not stated) the value was 77.7%; for `Cc1cnc(CN2CCCC2c2noc(C3CC3)n2)cn1` (configuration not stated), -4.94%; for `Cc1cccc(N(CCC(N)=O)C(=O)c2ccnc(C)n2)c1`, 50.5%.
